Screening data (PubChem)
The entries come from a sample that favours hits as a whole.
HTT ATP protect – cytoprotection in Huntington HTT-Q103 PC12 cell model | PC12 HTT-Q103 induced, cytoprotection, ATP luminescence, 40 h | Potency, µM (doses to about 56.4 µM), without a hit: cytoprotection (ATP increase), actives largely listed as activators | hit rate 0.14% among 230,000 | AID 1471; also: potency is read from the fitted curve at half-maximal effect; % of control where 0% means no effect; nearly all actives have a fitted effect of over 45% in size
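Compounds added alongside 100 nM tebufenozide, which induces toxic Q103 huntingtin exon 1-GFP in stable PC12 cells; surviving cells quantified by luminescent ATP measurement. Medium: phenol red-free DMEM, 5% equine and 5% calf serum.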
HttQ103 aggreg – reduces HttQ103-GFP aggregates in PC12 cells; PC12 HttQ103-GFP aggregates, Acumen cytometry, 40 h; Potency, µM (doses to about 46.1 µM), for the others: at the top dose activity change, negative = inhibition, actives largely listed as inhibitors; hit rate 1.1% among 220,000; also: potency is read from the fitted curve at half-maximal effect; % is scaled to controls: 0 for no effect and ±100 for the full control effect; nearly all actives have a fitted effect of over 60% in size
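Ecdysone-promoter PC12 model expressing HTT exon 1 Q103 fused to GFP, induced by tebufenozide at 100 nM final. Compounds titrated; aggregates sized 1–25 µm scored on a 488 nm laser cytometer.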
PNC assembly inh – perinucleolar compartment assembly inhibition; PC3M PTB-GFP, PNC prevalence imaging, 16 h; active compounds read low; activity change (PNC), negative = inhibition, % at 10 µM; hit rate 3.1% among 140,000;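 active = readout at or below -70, meaning at least 70% loss of cells showing the perinucleolar compartment, a nuclear body marking cancer cells; inconclusive = readout between -30 and a set limit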;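 also: plate controls were DMSO wells for no effect and camptothecin positive control wells for full effect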
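Compounds are pinned in duplicate onto adhered PC3M cells stably expressing GFP-tagged PTB and incubated 16 h at 37 C. Cells are then fixed, nuclei stained with Hoechst, and PNC-positive cells counted.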
* = called active by the depositor; ? = inconclusive; / = not tested or not shown; [ ] = another dose, or the depositor's remark. Unless noted, calls follow the shape of the dose curve; as a rule, active = well fitted curve in the direction sought with a large enough effect; inconclusive = small, poorly fitted or top-dose-only effect, or another doubt; inactive = no such curve, though single readings can be large; an effect the other way counts as inactive or inconclusive.

SMILES | HTT ATP protect | HttQ103 aggreg | PNC assembly inh
CCS(=O)(=O)N1CCN(S(=O)(=O)c2ccccc2)CC1 | -25% | 6% | 2
O=C(Nc1nc(-c2ccccc2)cs1)c1ccc2c(c1)S(=O)(=O)c1ccccc1C2=O | 25%[10 µM] | 27% | 29
COc1ccccc1Cc1nc(-c2ccncc2)no1 | 10%[10 µM] | 11%[9.22 µM] | /
O=C(COC(=O)Cn1cnc2ccccc21)NCCCc1ccccc1 | 8%[10 µM] | 9% | /
Cc1ccccc1Nc1cccc2nonc12 | 18%[10 µM] | 23% | -99*
Cc1cnc(C)c(N(C)NC(=S)Nc2ccccc2)n1 | / | -1% | -109*
Cc1csc(=N)n1-c1ccc(Cl)cc1 | -2% | 12% | -4
Cc1ccc(SC(=O)COc2ccccc2C)cc1 | 14% | -12% | -112*
CCCn1c(=O)c2ccccc2n2c(SCCOc3ccc(C)cc3)nnc12 | 4% | 1% | 8
CCCC(c1nnnn1CS(=O)(=O)c1ccc(C)cc1)N1CCN(c2ccccc2)CC1 (centres undefined) | -3% | -2% | ?
N#CCCn1c(=O)c(-c2ccc(Cl)cc2)nc2cnc(Oc3cccc(Cl)c3)nc21 | -30% | / | /
CCN(CC)S(=O)(=O)c1ccc(OC)c(NC(=O)c2cccs2)c1 | 0%[10 µM] | -14%[9.22 µM] | /
c1coc(CNc2nc3nonc3nc2NCc2ccco2)c1 | -10%[10 µM] | 11µM* | 3
COc1ccc(OC)c(NC(=S)NN2CCOCC2)c1 | -7%[10 µM] | 11µM* | 0
Cc1ccc(NC(=S)/C(=C(\[O-])c2ccc(F)cc2)[n+]2ccccc2)cc1 | -35% | -8% | /
CCn1cc(C2=NOC(C(=O)Nc3cccc(C(C)=O)c3)C2)c(C)n1 (centres undefined) | 8%[10 µM] | 0.79µM* | ?
O=C(O)C1C2CCC(O2)C1C(=O)Nc1ccc(F)cc1 (centres undefined) | -16%[1.9 µM] | 11%[9.22 µM] | /
Cc1ccc(-c2noc(CN(C(=O)CCCN3C(=O)c4ccccc4C3=O)C(C)C)n2)cc1 | 7%[0.074 µM] | / | /
COCCN(C(=O)Cn1nnc2ccccc21)C(C(=O)NC1CCCC1)c1ccc(OC)cc1OC (centres undefined) | -16%[10 µM] | 16% | -88*
Cn1c(=O)c2c(nc(NCc3ccccc3)n2Cc2ccc(F)cc2)n(C)c1=O | -21%[10 µM] | 20µM* | 29
C=CCn1c(SCC(=O)NC2CCCCC2)nnc1-c1sc(N)nc1C | 17%[10 µM] | 5% | ?
Cc1cc(=O)[nH]c(SCC(=O)Nc2cccc(C(F)(F)F)c2)n1 | -4% | -25% | 15
CC(=O)O/N=C(/c1nonc1N)N(C)C | 0%[10 µM] | 1%[9.22 µM] | /
C(#Cc1ccccc1)C[N+]1(CC#Cc2cccc3ccccc23)CCOCC1 | -12%[10 µM] | 11%[9.22 µM] | /
CCC1CSC(Nc2ccc(C(=O)/C=C/c3ccc(Br)cc3)cc2)=N1 (centres undefined) | / | 20% | -103*
SMILES | HTT ATP protect | HttQ103 aggreg | PNC assembly inh
CC1(C)NC(=O)N(CCCCOc2ccc3ccccc3c2Cl)C1=O | 7% | -57% | 31
CCn1cc(SCC(=O)NCc2ccc3c(c2)OCO3)c2ccccc21 | -9%[10 µM] | -4% | -10
Clc1ccc(-c2csc(=Nc3cccnc3)n2CCCn2ccnc2)cc1Cl | -17%[10 µM] | 11µM* | 77
O=C(Cn1c(C(F)(F)F)nc2ccccc21)OCC(=O)c1c[nH]c2ccccc12 | 5%[10 µM] | -2% | -26
COC(=O)CCC(=O)NC(=S)Nc1sc(C)c(C)c1C(N)=O | / | 3% | -124*
CC1CN(S(=O)(=O)c2cccc(-c3csc(-c4ccccc4)n3)c2)CC(C)O1 (centres undefined) | -3% | -29% | 11
CCc1nc(N2CCN(C(=O)c3ccccc3)CC2)c(C#N)c2c1COC(C)(C)C2 | 5% | -28% | ?
O=c1cc(-c2ccc(O)cc2)oc2ccc(O)cc12 | -100% | -11% | /
O=C1OCCC1Sc1nnc(-c2ccco2)o1 (centres undefined) | -13%[0.074 µM] | -6% | -100*
CC1(C)C(=O)OC(c2cccn2-c2ccc([N+](=O)[O-])cc2)C(C)(C)C1=O (centres undefined) | 18%[10 µM] | 5% | 19
Brc1ccc2ncnc(NCc3ccco3)c2c1 | -11% | 8.9µM* | -13
O=C(c1cnccn1)N1CCN(c2ccccc2F)CC1 | 17%[10 µM] | 3% | ?
COc1ccccc1NC(=O)N1CCN(c2cc(-c3ccccc3)nc3ncnn23)CC1 | ? | 10µM* | 9
COC(=O)Cc1nnc(NC(=O)C(C)C)s1 | 25% | 4% | ?
CSCCC1NC(=O)N(CC(=O)Nc2ccc(Br)cc2Br)C1=O (centres undefined) | 18%[10 µM] | 4%[9.22 µM] | /
CCOC(=O)Cn1c(=O)c(-c2cc(Br)ccc2N)nc2ccccc21 | 16%[10 µM] | 1%[9.22 µM] | /
CCNC(=O)CON=C1c2ccccc2-c2ccccc21 | -21%[10 µM] | -9% | 9
COc1ccc(N2C(=O)C3C(C2=O)C2C=CC3C23CC3)c(OC)c1 (centres undefined) | -40% | 21% | 29
O=c1nc(N/N=C/c2ccccn2)cn[nH]1 | -152% | 8.9µM* | /
